Among the data in PubChem BioAssay (Tox21) are Potency and activity change, negative = inhibition values, retold here.

Experiment [1] can be described thus: Caspase-3/7 induction in CHO-K1 cells by small molecules, qHTS cell viability counter screen (AID 1346979). Also: nearly all actives have a fitted effect of over 35% in size. Also: potency is read from the fitted curve at half-maximal effect. A digest of the protocol: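 CellTiter-Fluor viability check, qHTS format: wild-type CHO-K1, 16hr compound treatment, 1hr reagent incubation, fluorescence read.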
In general terms: Quantitative high-throughput screening tests each substance at several concentrations.

The nature of experiment [2]: Caspase-3/7 induction in CHO-K1 cells by small molecules, qHTS assay (AID 1346980). Also: nearly all actives have a fitted effect of over 15% in size. A digest of the protocol: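 Wild-type CHO-K1 cells exposed to compounds for 17hr at 37 C, 5% CO2. Caspase-3/7 activity then measured by Caspase-Glo 3/7 luminescence after 30min at room temperature.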
Experiment [3] in a line: Caspase-3/7 induction in HepG2 cells by small molecules, qHTS cell viability counter screen (AID 1346981). Also: nearly all actives have a fitted effect of over 30% in size. Also: potency is read from the fitted curve at half-maximal effect. In short, it runs like this: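 Cell viability is measured as a cytotoxicity counter screen alongside the Caspase-Glo 3/7 readout in identical wells. Wild-type HepG2 cells are treated with test compounds for 16 hr at 37 C before CellTiter-Fluor addition and a 1-hr incubation.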

The target of experiment [4] is Nuclear receptor subfamily 1 group I member 2 (Homo sapiens) (UniProt O75469). Description: Human pregnane X receptor (PXR) small molecule agonists, qHTS assay (AID 1346982). Also: nearly all actives have a fitted effect of over 35% in size. Also: potency is read from the fitted curve at half-maximal effect. In short, it runs like this:
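Cells: HepG2 stably carrying PXR-Luc. Medium held 5% charcoal-stripped FBS. Compounds in DMSO added after 5 hr plating, incubated 24 hr, then luminescence quantified with ONE-Glo.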

The target is the same in experiment [5]. Description: CYP3A4 induction through human pregnane X receptor (PXR) by small molecules, qHTS assay (AID 1346984). Also: nearly all actives have a fitted effect of over 40% in size. In short, it runs like this: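 Quantitative HTS in DPX-2 cells, i.e. HepG2 transfected with PXR response element and CYP3A4-promoter luciferase. Compounds in DMSO incubated 24hr at 37C; then P450-Glo CYP3A4 substrate, 3uM final, 3hr; One-Glo luminescence.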

Experiment [6] shares this target. Description: Human pregnane X receptor (PXR) activation by small molecules, qHTS assay (AID 1346985). Also: nearly all actives have a fitted effect of over 40% in size. Also: potency is read from the fitted curve at half-maximal effect. In short, it runs like this:
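DPX-2 cells (HepG2 co-transfected with a PXR response element and a CYP3A4-promoter luciferase construct) were seeded at 2,000 per well, rested 5 hr at 37C, then exposed to DMSO-dissolved compounds for 24 hr. Activation was read as luciferase luminescence.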

For experiment [7], the target named is Cytochrome P450 2D6 (Homo sapiens) (UniProt P10635). In words: Cytochrome P450 Family 2 Subfamily D Member 6 (CYP2D6) small molecule antagonists: luciferase reporter qHTS assay (AID 1671196). Also: nearly all actives have a fitted effect of over 50% in size. Also: potency is read from the fitted curve at half-maximal effect. As to activity change, negative = inhibition: series mostly up to about 120 µM. A digest of the protocol:
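Enzyme and proluciferin substrate were first combined with test chemical for 10 min at room temperature. Adding NADPH regeneration solution started a 1 h reaction, stopped with luciferin detection reagent and read by luminescence 20 min later.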
Background: Reporter assays use an easily measured gene product as a stand-in for the process of interest.

In experiment [8] the target is Cytochrome P450 2C19 (Homo sapiens) (UniProt P33261). Description: Cytochrome P450 Family 2 Subfamily C Member 19 (CYP2C19) small molecule antagonists: luciferase reporter qHTS assay (AID 1671197). Also: nearly all actives have a fitted effect of over 65% in size. Also: potency is read from the fitted curve at half-maximal effect. As to activity change, negative = inhibition: series mostly up to about 120 µM. In short, it runs like this: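 CYP2C19 P450-Glo, 1536-well qHTS. Cpd + enzyme/proluciferin substrate 10 min RT; + NADPH regen, 37C 1 h; stop with luciferin detection reagent, 20 min RT, luminescence (RLU). Pos ctrl ketoconazole.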

In experiment [9] the target is Voltage-gated inwardly rectifying potassium channel KCNH2 (Homo sapiens) (UniProt Q12809). In words: Human Ether-a-go-go-Related Gene (hERG) channel small molecule antagonists: fluorescence cell-based qHTS assay (AID 1671200).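 Also: hERG-expressing U2OS cells given a thallium stimulus after FluxOR II dye loading; series mostly up to about 77 µM; nearly all actives have a fitted effect of over 50% in size.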 A digest of the protocol:
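Kinetic two-minute fluorescence traces, sampled at 1 s, were collected following thallium stimulus of U2OS cells (1000 per well) that had been cultured overnight at 37 C and loaded with FluxOR II.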
For orientation: The hERG channel carries a current that helps repolarise heart muscle cells.

In experiment [10] the target is Cytochrome P450 2C9 (Homo sapiens) (UniProt P11712). In words: Cytochrome P450 Family 2 Subfamily C Member 9 (CYP2C9) small molecule antagonists: luciferase reporter qHTS assay (AID 1671198). Also: nearly all actives have a fitted effect of over 50% in size. Also: potency is read from the fitted curve at half-maximal effect. As to activity change, negative = inhibition: series mostly up to about 120 µM. In short, it runs like this:
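P450-Glo proluciferin substrate with CYP2C9 enzyme; 10 min RT preincubation, then NADPH regeneration 1 h at 37C; luciferin detection reagent 20 min RT, luminescence in relative luminescence units.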

For experiment [11], the target named is Cytochrome P450 1A2 (Homo sapiens) (UniProt P05177). In words: Cytochrome P450 Family 1 Subfamily A Member 2 (CYP1A2) small molecule antagonists: luciferase reporter qHTS assay (AID 1671199). Also: nearly all actives have a fitted effect of over 50% in size. Also: potency is read from the fitted curve at half-maximal effect. As to activity change, negative = inhibition: series mostly up to about 120 µM. A digest of the protocol:
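Compounds were incubated with CYP1A2 and a luminogenic proluciferin substrate for 10 min at room temperature before the reaction was started with NADPH regeneration solution. After 1 h, detection reagent was added and light output, proportional to CYP activity, was recorded.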

For experiment [12], the target named is Cytochrome P450 3A4 (Homo sapiens) (UniProt P08684). Description: Cytochrome P450 Family 3 Subfamily A Member 4 (CYP3A4) small molecule antagonists: luciferase reporter qHTS assay (AID 1671201). Also: nearly all actives have a fitted effect of over 50% in size. Also: potency is read from the fitted curve at half-maximal effect. As to activity change, negative = inhibition: series mostly up to about 120 µM. In short, it runs like this:
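Proluciferin-to-luciferin conversion by CYP3A4, NADPH-regenerated, 1 h RT; luminescence read as RLU. Ketoconazole as control.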

Where “and” joins values, the source holds several entries; their conditions need not be identical. Equal values may be shown once. Records with an inconclusive call do not appear. Where a structure was tested more than once in an assay, its records may differ in their call. Calls of active or inactive are those of the source. Calls follow the shape of the dose curve; as a rule, active = well fitted curve in the direction sought with a large enough effect in the repeat runs; inconclusive = weak or mixed curves; inactive = no such curve, though single readings can be large; an effect the other way counts as inactive or inconclusive.
% is scaled to controls: 0 for no effect and ±100 for the full control effect.

Nuclear receptor subfamily 1 group I member 2 (Homo sapiens), sequence (O75469 whole entry, looked up): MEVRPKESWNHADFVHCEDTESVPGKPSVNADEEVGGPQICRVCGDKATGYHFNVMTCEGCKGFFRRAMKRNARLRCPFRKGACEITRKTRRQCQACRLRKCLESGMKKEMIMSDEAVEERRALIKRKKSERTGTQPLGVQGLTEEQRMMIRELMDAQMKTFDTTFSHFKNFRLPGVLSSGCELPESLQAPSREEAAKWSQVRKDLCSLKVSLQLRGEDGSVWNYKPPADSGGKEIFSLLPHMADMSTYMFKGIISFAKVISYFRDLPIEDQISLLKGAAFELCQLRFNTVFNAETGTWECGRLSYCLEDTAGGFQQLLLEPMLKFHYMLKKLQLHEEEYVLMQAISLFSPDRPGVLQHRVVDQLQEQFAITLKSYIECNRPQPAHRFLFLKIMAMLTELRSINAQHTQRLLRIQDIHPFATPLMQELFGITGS
Cytochrome P450 2C9 (Homo sapiens), sequence (P11712 whole entry, looked up): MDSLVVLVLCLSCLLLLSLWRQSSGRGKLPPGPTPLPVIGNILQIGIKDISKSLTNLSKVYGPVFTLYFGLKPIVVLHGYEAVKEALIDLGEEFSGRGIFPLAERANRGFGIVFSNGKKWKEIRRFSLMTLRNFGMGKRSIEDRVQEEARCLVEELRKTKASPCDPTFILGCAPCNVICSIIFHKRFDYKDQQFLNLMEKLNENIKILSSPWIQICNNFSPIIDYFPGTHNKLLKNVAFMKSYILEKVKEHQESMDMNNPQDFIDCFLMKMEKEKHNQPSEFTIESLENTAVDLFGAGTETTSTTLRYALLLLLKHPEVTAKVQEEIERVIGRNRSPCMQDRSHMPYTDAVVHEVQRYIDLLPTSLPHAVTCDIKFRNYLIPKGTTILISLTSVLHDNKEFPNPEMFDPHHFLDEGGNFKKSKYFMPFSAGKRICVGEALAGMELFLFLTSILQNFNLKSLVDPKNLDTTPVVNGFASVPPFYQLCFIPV
Cytochrome P450 2D6 (Homo sapiens), sequence (P10635 whole entry, looked up): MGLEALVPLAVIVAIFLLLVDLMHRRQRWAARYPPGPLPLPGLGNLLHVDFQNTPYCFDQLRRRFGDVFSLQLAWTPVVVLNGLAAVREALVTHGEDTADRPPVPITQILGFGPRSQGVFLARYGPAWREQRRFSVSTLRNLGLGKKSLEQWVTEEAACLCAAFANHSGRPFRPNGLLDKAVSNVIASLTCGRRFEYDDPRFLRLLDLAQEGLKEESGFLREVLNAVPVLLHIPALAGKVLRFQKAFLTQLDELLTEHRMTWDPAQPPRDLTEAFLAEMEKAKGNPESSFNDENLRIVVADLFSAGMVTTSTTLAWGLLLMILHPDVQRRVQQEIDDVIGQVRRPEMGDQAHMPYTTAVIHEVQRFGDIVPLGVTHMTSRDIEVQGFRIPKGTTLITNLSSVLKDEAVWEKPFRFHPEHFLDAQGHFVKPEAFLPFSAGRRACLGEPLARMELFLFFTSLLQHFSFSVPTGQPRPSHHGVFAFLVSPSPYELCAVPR
Voltage-gated inwardly rectifying potassium channel KCNH2 (Homo sapiens), sequence (Q12809 whole entry, looked up): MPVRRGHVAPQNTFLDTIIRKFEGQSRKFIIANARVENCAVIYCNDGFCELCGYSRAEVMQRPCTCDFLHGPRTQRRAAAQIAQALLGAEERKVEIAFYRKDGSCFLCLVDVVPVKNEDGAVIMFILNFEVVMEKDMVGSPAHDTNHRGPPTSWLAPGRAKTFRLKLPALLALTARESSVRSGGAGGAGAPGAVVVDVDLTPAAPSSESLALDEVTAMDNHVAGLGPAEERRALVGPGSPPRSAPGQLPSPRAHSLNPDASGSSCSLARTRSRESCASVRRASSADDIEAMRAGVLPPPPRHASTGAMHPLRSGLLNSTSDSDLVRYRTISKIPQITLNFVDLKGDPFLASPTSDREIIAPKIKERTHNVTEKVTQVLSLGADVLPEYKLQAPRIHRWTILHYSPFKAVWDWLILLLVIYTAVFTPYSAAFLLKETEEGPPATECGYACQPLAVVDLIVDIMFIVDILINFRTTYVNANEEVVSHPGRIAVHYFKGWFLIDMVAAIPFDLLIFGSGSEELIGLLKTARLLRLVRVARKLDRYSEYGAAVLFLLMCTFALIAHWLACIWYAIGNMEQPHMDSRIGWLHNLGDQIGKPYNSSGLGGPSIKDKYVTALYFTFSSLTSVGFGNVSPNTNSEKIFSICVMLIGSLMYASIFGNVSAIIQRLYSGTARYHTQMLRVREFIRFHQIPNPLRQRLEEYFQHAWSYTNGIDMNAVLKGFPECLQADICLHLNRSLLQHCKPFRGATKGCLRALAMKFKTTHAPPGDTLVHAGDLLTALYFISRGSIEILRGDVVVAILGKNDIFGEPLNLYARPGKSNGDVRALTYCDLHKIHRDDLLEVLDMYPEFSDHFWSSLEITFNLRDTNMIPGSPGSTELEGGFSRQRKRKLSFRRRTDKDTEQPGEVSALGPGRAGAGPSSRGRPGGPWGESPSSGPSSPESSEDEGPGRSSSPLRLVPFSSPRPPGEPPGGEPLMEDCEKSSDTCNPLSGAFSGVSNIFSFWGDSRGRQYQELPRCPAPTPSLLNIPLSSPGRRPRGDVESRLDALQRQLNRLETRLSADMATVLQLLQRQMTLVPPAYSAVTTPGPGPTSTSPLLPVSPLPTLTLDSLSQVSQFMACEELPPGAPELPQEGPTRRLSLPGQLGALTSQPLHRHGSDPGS
Cytochrome P450 3A4 (Homo sapiens), sequence (P08684 whole entry, looked up): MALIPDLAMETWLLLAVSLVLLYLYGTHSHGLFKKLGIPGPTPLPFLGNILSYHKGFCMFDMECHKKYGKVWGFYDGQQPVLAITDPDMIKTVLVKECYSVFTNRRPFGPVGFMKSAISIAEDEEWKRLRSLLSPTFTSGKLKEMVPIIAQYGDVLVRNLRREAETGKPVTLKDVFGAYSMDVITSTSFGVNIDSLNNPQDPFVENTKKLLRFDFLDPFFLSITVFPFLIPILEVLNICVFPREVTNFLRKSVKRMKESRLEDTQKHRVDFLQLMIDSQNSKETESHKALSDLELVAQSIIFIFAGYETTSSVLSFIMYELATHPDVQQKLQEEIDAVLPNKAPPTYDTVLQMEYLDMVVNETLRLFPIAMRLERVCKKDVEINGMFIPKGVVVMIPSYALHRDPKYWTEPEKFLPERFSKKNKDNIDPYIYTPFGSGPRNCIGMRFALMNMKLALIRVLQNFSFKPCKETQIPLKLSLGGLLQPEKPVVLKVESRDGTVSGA
Cytochrome P450 1A2 (Homo sapiens), sequence (P05177 whole entry, looked up): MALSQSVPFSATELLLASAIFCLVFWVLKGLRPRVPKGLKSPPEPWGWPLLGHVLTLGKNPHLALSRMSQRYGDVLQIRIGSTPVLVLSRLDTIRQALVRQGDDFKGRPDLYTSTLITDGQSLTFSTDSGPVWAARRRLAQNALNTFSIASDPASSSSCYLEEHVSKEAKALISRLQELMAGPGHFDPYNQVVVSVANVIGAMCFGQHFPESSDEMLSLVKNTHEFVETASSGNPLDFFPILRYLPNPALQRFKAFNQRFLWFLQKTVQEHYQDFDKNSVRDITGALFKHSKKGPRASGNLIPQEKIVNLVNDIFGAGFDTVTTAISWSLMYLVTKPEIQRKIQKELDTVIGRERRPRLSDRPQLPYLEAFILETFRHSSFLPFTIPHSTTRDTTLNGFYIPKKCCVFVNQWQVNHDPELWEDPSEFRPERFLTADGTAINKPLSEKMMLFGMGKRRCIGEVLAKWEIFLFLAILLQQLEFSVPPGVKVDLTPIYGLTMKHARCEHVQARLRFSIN
Cytochrome P450 2C19 (Homo sapiens), sequence (P33261 whole entry, looked up): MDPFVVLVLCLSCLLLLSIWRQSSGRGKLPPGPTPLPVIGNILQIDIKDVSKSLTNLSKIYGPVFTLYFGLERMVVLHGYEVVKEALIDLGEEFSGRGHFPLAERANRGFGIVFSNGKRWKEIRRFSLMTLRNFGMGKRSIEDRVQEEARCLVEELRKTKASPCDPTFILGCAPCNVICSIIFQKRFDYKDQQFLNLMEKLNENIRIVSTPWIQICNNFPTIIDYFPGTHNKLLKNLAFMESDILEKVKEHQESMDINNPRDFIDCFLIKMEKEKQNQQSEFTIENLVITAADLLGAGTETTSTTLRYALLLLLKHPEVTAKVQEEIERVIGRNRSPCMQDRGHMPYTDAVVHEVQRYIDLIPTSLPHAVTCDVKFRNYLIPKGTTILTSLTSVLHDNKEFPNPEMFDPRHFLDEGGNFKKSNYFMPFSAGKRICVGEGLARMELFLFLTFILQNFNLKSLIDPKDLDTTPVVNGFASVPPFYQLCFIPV

Take `COc1ccc(OC)c(C(O)CNC(=O)CN)c1` (stereo not drawn): the Potency result in experiment [1], in experiment [2], in experiment [3], in experiment [4], in experiment [5] and in [6] was “inactive” in each case. Further, the Potency entry in [7] and in experiment [9] was “inactive” in each case. Also, in experiment [8], the Potency is 20 µM (active) and 24.5 µM (active).
On to `CCCCNS(=O)(=O)c1ccccc1`, for which the Potency result in experiment [1], in experiment [2], in [3], in [7], in experiment [11] and in [9] was “inactive” throughout. In addition, in experiment [12], the Potency entry was “inactive”. For the same molecule, the Potency in experiment [8] was 7.01 µM (active) and 17.8 µM (active); in experiment [10], 35.1 µM (active) and 35.6 µM (active).
`CCCCCCCCCC(=O)OC`: the Potency result in experiment [1], in experiment [2], in experiment [3], in [7], in [8] and in [10] was “inactive” each time. For the same molecule, the Potency entry in experiment [11], in experiment [9] and in [12] was “inactive” in each case. For the same molecule, the Potency in experiment [4] was 47.7 µM (active) and inactive.
Regarding `c1ccc2sc(SSN3CCOCC3)nc2c1`, the Potency in experiment [1] was 61 µM (active) and 61.1 µM (active); in experiment [4], 61 µM (active) and 68.6 µM (active); in experiment [8], 17.8 µM (active); in experiment [10], 15.9 µM (active) and 11.2 µM (active); in experiment [11], 20 µM (active) and 22.4 µM (active). The Potency entry in experiment [2], in experiment [3], in experiment [9] and in [12] was “inactive” throughout.
Regarding `COC(=O)c1ccccc1`, the Potency entry in experiment [1], in experiment [2], in experiment [3], in experiment [4], in [7] and in [8] was “inactive” throughout. The Potency result in experiment [10], in [11], in experiment [9] and in experiment [12] was “inactive” throughout.
For `CCOC(=O)C(C#N)=C(c1ccccc1)c1ccccc1`, the Potency entry in [1], in experiment [2], in experiment [3], in experiment [7], in experiment [9] and in [12] was “inactive” each time. For the same molecule, the Potency is 24.3 µM (active) and 11.9 µM (active) in experiment [4]; 12.6 µM (active) in experiment [6]; 5.64 µM (active) and 4.9 µM (active) in [8]; 5.03 µM (active) and 4.9 µM (active) in experiment [10]; 3.56 µM (active) and 1.62 µM (active) in experiment [11].
For `C#C[C@]1(O)CC[C@H]2[C@@H]3CCC4=Cc5oncc5C[C@]4(C)[C@H]3CC[C@@]21C`, the Potency in experiment [1] was 43.3 µM (active) and 26.6 µM (active); in [4], 30.6 µM (active) and 29.8 µM (active). The Potency result in [2], in experiment [3], in experiment [5], in [6], in experiment [11] and in experiment [9] was “inactive” in each case.
With `Cc1cc2nc3c(=O)[nH]c(=O)nc-3n(C[C@H](O)[C@H](O)[C@H](O)CO)c2cc1C`, the Potency entry in [2], in experiment [6] and in [12] was “inactive” throughout. For the same molecule, the Potency in [4] was 30.3 µM (active) and inactive. The activity change, negative = inhibition in experiment [10] is -0.762% [at 23.6 µM] (inactive).
Turning to `CCC(C)CO` (stereo not drawn), the Potency entry in experiment [1], in experiment [2], in experiment [3], in experiment [4], in [7] and in experiment [10] was “inactive” throughout. Besides, the Potency result in [11], in [9] and in [12] was “inactive” in each case. Further, the Potency in experiment [8] is 35.1 µM (active) and inactive.
In the case of `O=S(=O)(O)c1ccc(O)cc1`, the Potency entry in experiment [1], in [2], in experiment [3], in experiment [4], in experiment [5] and in experiment [6] was “inactive” each time. Besides, the Potency result in [7], in experiment [8], in experiment [10], in experiment [11], in experiment [9] and in [12] was “inactive” throughout.
Consider `Nc1ccc(Nc2ccccc2)cc1`, for which the Potency is 53.9 µM (active) and 43.3 µM (active) and 48.6 µM (active) in experiment [1]; 42.8 µM (active) and 34.4 µM (active) and 48.6 µM (active) in [3]; 24.1 µM (active) and 19.3 µM (active) and 34.4 µM (active) in experiment [4]; 35.2 µM (active) and 35.6 µM (active) in experiment [7]; 24.9 µM (active) and 10 µM (active) and 12.6 µM (active) in [8]; 15.7 µM (active) and 25.2 µM (active) and 10 µM (active) in [10]. Further, the Potency in experiment [11] was 35.2 µM (active) and 35.6 µM (active) and 31.7 µM (active); in experiment [12], 5.58 µM (active) and 11.3 µM (active) and 7.96 µM (active). Besides, the Potency entry in [2] and in experiment [9] was “inactive” throughout.
